Assay results taken from PubChem BioAssay (EPA / NIEHS).
The source made the active and inactive calls. The calls were made as follows: active = hit-call score of the fitted dose curve at least 0.9, where 1 is the maximum; inactive = score below 0.9.

molecular target: Transcription factor E2F1 (Homo sapiens) (UniProt Q01094); assay: ATG_E2F_CIS: Attagene CIS-FACTORIAL HepG2 Assay for human E2F Transcription Factor 1 (AID 2282935); conditions: HepG2 Attagene cis-reporter, E2F reporter RNA transcripts; actives raise or lower the signal
Sequence (Q01094 whole entry, looked up): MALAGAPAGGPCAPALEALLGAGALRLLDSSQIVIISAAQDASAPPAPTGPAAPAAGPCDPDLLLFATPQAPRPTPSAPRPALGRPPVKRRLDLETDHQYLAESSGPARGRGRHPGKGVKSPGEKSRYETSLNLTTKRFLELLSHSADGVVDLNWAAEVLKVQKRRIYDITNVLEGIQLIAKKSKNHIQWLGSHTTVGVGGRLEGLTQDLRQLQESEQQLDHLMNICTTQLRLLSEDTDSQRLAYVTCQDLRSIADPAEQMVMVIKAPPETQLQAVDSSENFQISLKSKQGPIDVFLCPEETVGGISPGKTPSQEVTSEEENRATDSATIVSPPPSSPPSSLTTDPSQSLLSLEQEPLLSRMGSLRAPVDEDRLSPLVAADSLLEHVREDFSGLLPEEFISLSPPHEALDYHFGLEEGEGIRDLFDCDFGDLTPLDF
Protocol: ATG_CIS is a cell-based, multiplexed-readout assay that uses HepG2, a human liver cell line, with measurements taken at 24 hours after chemical dosing in a 24-well plate.ATG_E2F_CIS is one of 52 assay component(s) measured or calculated from the ATG_CIS assay. It is designed to make measurements of mRNA induction, a form of inducible reporter, as detected with fluorescence intensity signals by Reverse transcription polymerase chain reaction (RT-PCR) and Capillary electrophoresis technology.Data from the assay component ATG_E2F_CIS was analyzed into 1 assay endpoint. This assay endpoint, ATG_E2F_CIS, was analyzed with bidirectional fitting relative to DMSO as the negative control and baseline of activity. Using a type of inducible reporter, measures of mRNA for gain or loss-of-signal activity can be used to understand the reporter gene at the transcription factor-level as they relate to the gene E2F1. Furthermore, this assay endpoint can be referred to as a primary readout, because this assay has produced multiple assay endpoints where this one serves a reporter gene function. To generalize the intended target to other relatable targets, this assay endpoint is annotated to the dna binding intended target family, where the subfamily is E2F transcription factor.
Human liver HepG2 cells are transiently transfected with multiple reporter transcription units (MRTUs) in 6-well plates using FuGene 6 reagent (Roche; 3 ml FuGene/1 mg DNA). The MRTU constructs are regulated by a cis-regulating element (promoter). […] A major difference between the CIS and TRANS system is that in CIS activities of endogenous TFs are measured, whereas the TRANS assay evaluates changes in activities of exogenous, chimeric NR-Gal4 proteins. […] At the end of 24 hour incubation, total RNA was isolated using TriZol reagent (Invitrogen). The isolated RNA is then reverse-transcribed using oligo(dT) primer and Mo-MLV reverse transcriptase (Invitrogen) with DNAse I (Ambion) treatment for 30 min. The one-tenth of the produced cDNA was amplified by PCR using Taq DNA polymerase (Invitrogen) and two reporter sequence-specific primers. The PCR products were fluorescently labeled by primer extension with 6-arboxyfluorescein (6-FAM) 5'-labeled reporter sequence-specific primer (2 min at 95 C, 20 s at 68 C and 10 min at 72 C) and these products were digested with 5U of HpaI (New England Biolabs) for 2h at 37 C. The fragments were purified using Qiaquick PCR columns (Qiagen), analyzed on an ABI 3130xL genetic analyzer (Applied Biosystems) with peak positions identified by using a set of X-rhodamine (ROX)-labeled MapMarker1000 molecular weight standards (BioVentures). The raw capillary electrophoresis data was processed using Attagraph software (Attagene).

outcome, inactive:
O=C(O)CCCCCCCCCC(=O)O, OCCN(CCO)c1ccccc1, C=CC(=O)OCCOC1C2CCC1C1CC=CC12 (stereo not given), O=[N+]([O-])C1(Br)COCOC1, CC(C)c1ccc(C#N)cc1, CCCC(=O)OCc1ccccc1, O=C1Nc2ccccc2C1(c1ccc(O)cc1)c1ccc(O)cc1, Cc1ccc([N+](=O)[O-])cc1S(=O)(=O)O, Cc1cccc(OCCOc2cccc(C)c2)c1, Cc1ccc(OC(=O)CC(C)C)cc1, Cc1c(C)c([N+](=O)[O-])c(C(C)(C)C)c([N+](=O)[O-])c1C, CCCc1ccc(OC)cc1, COc1cc(NC(=O)CC(C)=O)c(OC)cc1Cl, C=COCCCC, OC1CCCC1, C=CC(=O)OCC(Br)CBr (stereo not given), Nc1ccc2cc3ccccc3cc2c1, CCN(CC)c1ccc(C(=O)c2ccccc2C(=O)O)c(O)c1, CC(C)c1ccc2cc(C(C)C)ccc2c1, Nc1ccc(N)c(Cl)c1, CC(C)CC(O)Cc1ccccc1 (stereo not given), CCN(CCO)c1cccc(C)c1, O=C(Nc1cccc(C(F)(F)F)c1)c1cc(Br)cc(Br)c1O, CCOC(=O)Cc1cccc2ccccc12, C=CCCCCCCCCC(=O)OCCCC, COC=O, Cc1ccc(C(C)c2ccc(C)c(C)c2)cc1C, NC(=O)N=NC(N)=O, Nc1ncn([C@@H]2O[C@H](CO)[C@@H](O)[C@H]2O)c(=O)n1, CC(C)=CC1CC(C)CCO1 (stereo not given), Cc1cc(=O)n(-c2ccccc2)n1C, O=Cc1ccc(CO)o1, CCCCCC/C=C\CCCCCCCC(=O)O, c1cc(C(c2ccc(OCC3CO3)cc2)C(c2ccc(OCC3CO3)cc2)c2ccc(OCC3CO3)cc2)ccc1OCC1CO1 (stereo not given), O=Nc1ccc(O)cc1, Cc1cc(C)c(C(=O)O)c(C)c1, C=C(C)[C@@H]1CCC2=CCC[C@@H](C)[C@]2(C)C1, C=C(C)c1cccc(C(C)(C)N=C=O)c1, OCCCS, COC(=O)c1cc(Cl)ccc1[N+](=O)[O-]
